KKLEB tox = cytotoxicity in KKLEB CF airway cells, primary screen, cytotoxicity control for CF NF-kB inhibitor project, cell-based, uHTS, fluorescence assay plates | activity change (cytotoxicity), % at 5 µM | AID 602141, 2011 | hit rate 0.36% among 360,000 | KKLEB CF airway cells viability, ATPlite luminescence, overnight; active compounds read low; cells stimulated with P. aeruginosa culture filtrate;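 active = corrected activity change at or below -50% at 5 µM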
PAX8 reporter = inhibitors of PAX8-driven TPO luciferase reporter, primary screen, RMG-I cells, single concentration | SteadyGlo, 24 h | inhibition, % at 12.6 µM | hit rate 1.2% among 360,000 | AID 652154, 2013;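 active = mean replicate inhibition at least 60% with every replicate also reaching 60%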;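 note: luciferase light reporting Pax8 driven TPO promoter activity; plate controls were median of neutral control wells for no effect and mitoxantrone controls for full effect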
EWS-Fli block = EWS/Fli-driven NR0B1 reporter inhibitors, primary screen, A673 cells, NR0B1 luciferase, luminescence, MLPCN library. AID 651661, 2012. hit rate 0.67% among 350,000. inhibition, % at 12.6 µM. viability-normalised;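 active = mean inhibition of at least 50% after viability correction, with every replicate also passing that limit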;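 note: firefly luciferase signal divided by Alamar Blue viability fluorescence both relative to DMSO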
CF NFkB inh = inhibitors of PAF-induced NF-kB signaling, primary screen, cell-based, GFP fluorescence, uHTS; KKLEB NF-kB-GFP reporter, GFP fluorescence overnight; inhibition, % at 5 µM; hit rate 0.86% among 360,000;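 active = at least 50% inhibition at 5 µM, scaled per plate between neutral and stimulator controls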;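 note: PAF is a Pseudomonas aeruginosa culture filtrate used as stimulus; plate controls were PAF-stimulated DMSO wells for no effect and unstimulated DMSO wells for full effect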
HIF-2a inh = HIF-2a reporter inhibitors, primary screen, luminescence, 786-0 RCC cells; 786-0 RCC cells HIF-2a reporter, luciferase luminescence, overnight; inhibition, % at 18.8 µM; hit rate 0.72% among 360,000; AID 624352, 2012;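 active = inhibition of the luminescence signal of 40% or more relative to plate controls, in a single-dose primary screen at 18.75 µM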
* hit, by the source's call. The list is not random: actives were taken first. Their share in the collection is about 2.1%.

What do the screens show for `Cc1ccc(C(=O)c2cc([N+](=O)[O-])ccc2N2CC(C)OC(C)C2)cc1` (stereo unspecified)?
KKLEB tox: -14; PAX8 reporter: 9; EWS-Fli block: inconclusive; CF NFkB inh: 18; HIF-2a inh: 20

How did C[C@H](CO)N1C[C@H](C)[C@@H](CN(C)C(=O)Nc2ccc3c(c2)OCO3)OCc2cnnn2CCCC1=O do in these assays?
PAX8 reporter: 9; EWS-Fli block: -4

What do the screens show for `O=C(C[C@@H]1C[C@@H]2c3cc(NC(=O)C4CCC4)ccc3O[C@@H]2[C@@H](CO)O1)NCc1ccc(-c2ccccc2)cc1`?
PAX8 reporter: 70*; EWS-Fli block: 10

What do the screens show for `COc1ccccc1-c1ccc2c(c1)O[C@H](CN(C)C)[C@H](C)CN([C@@H](C)CO)S2(=O)=O`?
EWS-Fli block: 0

Results for Cc1ccc(S(=O)(=O)N(C)C[C@H]2Oc3cc(C#Cc4ccncc4)ccc3S(=O)(=O)N([C@@H](C)CO)C[C@@H]2C)cc1 ?
PAX8 reporter: 103*; EWS-Fli block: 22

What do the screens show for `CC(C)NC(=O)N(C)C[C@H]1OCCCC[C@@H](C)Oc2ccc(N(C)C)cc2C(=O)N([C@H](C)CO)C[C@H]1C`?
PAX8 reporter: -6

How did COC(=O)c1c(NC(=O)C(Cl)Cl)sc2c1C(C(=O)OC)CC2 (stereo unspecified) do in these assays?
KKLEB tox: 1; PAX8 reporter: 64*; EWS-Fli block: 38; CF NFkB inh: -6; HIF-2a inh: 19

What do the screens show for `CCN1/C(=C/c2ccc3cc(C)cc(C)c3[n+]2CC)Sc2cc(C)ccc21`?
KKLEB tox: -53*; PAX8 reporter: 101*; EWS-Fli block: 76*; CF NFkB inh: -245; HIF-2a inh: -15

How did C[C@@H]1CCCCO[C@H](CN(C)CC2CCCCC2)[C@@H](C)CN([C@H](C)CO)C(=O)c2cc(NS(=O)(=O)c3ccc(Cl)cc3)ccc2O1 do in these assays?
PAX8 reporter: -12; EWS-Fli block: -4

How did COc1ccc2c3c(n(C)c2c1)[C@@H](CO)N(C(=O)Nc1ccc(F)cc1)CC31CN(C(=O)c2ccc3c(c2)OCO3)C1 do in these assays?
EWS-Fli block: 31

How did CCOc1ccccc1CNC(=O)Cn1nc(C)c2c(C)n(-c3ccc(C)cc3)nc2c1=O do in these assays?
KKLEB tox: 0; CF NFkB inh: -1; HIF-2a inh: 8

How did C[C@H](CO)N1C[C@H](C)[C@H](CN(C)S(=O)(=O)c2ccccc2)Oc2ccc(NC(=O)Nc3ccccc3)cc2C1=O do in these assays?
PAX8 reporter: -14; EWS-Fli block: 6

Results for Cc1ccc(C=Nc2ccc(N(C)C)cc2)o1 ?
KKLEB tox: 9; EWS-Fli block: -36; CF NFkB inh: -7; HIF-2a inh: -137

Results for CCC(=O)N1N=C(c2cccs2)CC1c1ccc(C)cc1 (stereo unspecified) ?
KKLEB tox: 0; PAX8 reporter: 22; EWS-Fli block: 11; CF NFkB inh: -6; HIF-2a inh: -24

What do the screens show for `COC(=O)C1=C(C)N(Cc2cccc(C(F)(F)F)c2)C(=NCc2ccc(C(F)(F)F)cc2)NC1c1cccc(F)c1` (stereo unspecified)?
PAX8 reporter: 74*; EWS-Fli block: 49

How did Cc1ccc(S(=O)(=O)CCC(=O)OCC(=O)c2cc(C)ccc2C)cc1 do in these assays?
KKLEB tox: -17; PAX8 reporter: -6; EWS-Fli block: 0; CF NFkB inh: 7; HIF-2a inh: 6

Results for CO[C@H]1CN(C)C(=O)c2ccc(NS(C)(=O)=O)cc2OC[C@H](C)N(C)C[C@H]1C ?
EWS-Fli block: -5

What do the screens show for `CC1(S(=O)(=O)O)CC(=O)c2ccccc2C1=O` (stereo unspecified)?
KKLEB tox: 28; PAX8 reporter: 34; EWS-Fli block: -4; CF NFkB inh: 69*; HIF-2a inh: 32

What do the screens show for `N#Cc1cccc2c1-c1ccccc1/C2=N/NC(N)=O`?
KKLEB tox: 10; CF NFkB inh: -101; HIF-2a inh: 30

How did Cc1ccc2[nH]c(O)c(N=NC(N)=S)c2c1 do in these assays?
KKLEB tox: -1; PAX8 reporter: 6; EWS-Fli block: -11; CF NFkB inh: -20; HIF-2a inh: -50

How did Cc1c(CCC(=O)N[C@@H](C)C(=O)O)c(=O)oc2cc3oc4c(c3cc12)CCCC4 do in these assays?
KKLEB tox: -2; PAX8 reporter: -28; EWS-Fli block: 40; CF NFkB inh: -1; HIF-2a inh: 76*

Results for COc1ccc(C(=O)CSc2ccc(-c3ccccc3)nn2)cc1 ?
KKLEB tox: 11; PAX8 reporter: 15; CF NFkB inh: 6; HIF-2a inh: -15

What do the screens show for `C[C@@H]1CCCCO[C@@H](CN(C)S(C)(=O)=O)[C@H](C)CN([C@H](C)CO)C(=O)c2cc(NC(=O)C3CCCCC3)ccc2O1`?
PAX8 reporter: -12; EWS-Fli block: -2

How did COc1ccccc1-c1ccc2c(c1)O[C@@H](CN(C)Cc1ccc3c(c1)OCO3)[C@@H](C)CN([C@@H](C)CO)S2(=O)=O do in these assays?
PAX8 reporter: 66*; EWS-Fli block: 25

How did COc1ccccc1-c1ccc2c(c1)O[C@H](CN(C)Cc1ccc3c(c1)OCO3)[C@H](C)CN([C@@H](C)CO)S2(=O)=O do in these assays?
PAX8 reporter: 88*; EWS-Fli block: -31

How did CCOC(=O)[C@]12CCC=C1N(Cc1ccc(Cl)cc1Cl)C(=O)[C@H](CC(=O)N1CCN(C(=O)c3ccco3)CC1)C2 do in these assays?
PAX8 reporter: 79*; EWS-Fli block: -4; HIF-2a inh: 6

What do the screens show for `O=C(Nc1nc2ccccc2[nH]1)c1ccc(F)cc1`?
KKLEB tox: -19; EWS-Fli block: -42; CF NFkB inh: -2; HIF-2a inh: -87

Results for COc1ccc2c3c([nH]c2c1)[C@H](CO)N(CC1CC1)CC31CCN(C(=O)c2ccccc2F)CC1 ?
PAX8 reporter: -6; EWS-Fli block: 8

What do the screens show for `C=CCC[C@@H](Cc1ccc(F)cc1)C(=O)OC[C@@H](Cc1c[nH]c2ccccc12)NC(=O)[C@H](CC=C)CC(=O)N[C@H](CO)Cc1ccccc1`?
KKLEB tox: -25; PAX8 reporter: 23; EWS-Fli block: 13; CF NFkB inh: 42; HIF-2a inh: -8

How did CO[C@H](CN(C)C(=O)C1CCOCC1)[C@@H](C)CN(C(=O)Nc1ccc(C(F)(F)F)cc1)[C@@H](C)CO do in these assays?
EWS-Fli block: -8

How did N#Cc1c(N)n(C2OC(CO)C(O)C2O)c2ncnc(N)c12 (stereo unspecified) do in these assays?
KKLEB tox: -62*; PAX8 reporter: 109*; EWS-Fli block: 27; CF NFkB inh: 89*; HIF-2a inh: 71*
